# About 60 (5%) of roughly 1,200 compounds were called active. Another 1% or so got no clear call; they are omitted.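 How the source made its calls: active means Decreasing signal and fitted IC50 at most twice the top valid tested dose; inconclusive means Bad fit or a level curve showing 30 to 70% inhibition; inactive means the rest.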 These entries were drawn from the full list. Entries with a potency or affinity are not part of this list.
# Target: NAD-dependent protein deacylase sirtuin-5, mitochondrial (Homo sapiens) (UniProt Q9NXA8)
# Assay: sirtuin-5 deacylation blockers, concentration series – biochemical, fluorescence imaging, cherry-pick, set 5, dose response (AID 720591);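 further: 0% = median of neutral control wells and -100% = median of positive control wells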
# Settings: Purified SirT5, succinyl-peptide AMC, trypsin-coupled fluorescence; series mostly up to 15 µM; activity change, negative = inhibition: at the top concentration
# NAD-dependent protein deacylase sirtuin-5, mitochondrial (Homo sapiens), sequence (Q9NXA8 whole entry, looked up): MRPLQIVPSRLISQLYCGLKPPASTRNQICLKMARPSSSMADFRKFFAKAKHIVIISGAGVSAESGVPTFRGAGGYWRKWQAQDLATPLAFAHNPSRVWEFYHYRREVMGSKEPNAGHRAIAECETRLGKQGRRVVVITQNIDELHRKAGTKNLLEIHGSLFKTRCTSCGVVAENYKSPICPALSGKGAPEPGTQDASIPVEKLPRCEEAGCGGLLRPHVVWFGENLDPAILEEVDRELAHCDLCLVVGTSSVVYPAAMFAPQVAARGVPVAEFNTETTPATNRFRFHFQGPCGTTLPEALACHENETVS
row,Compound,"activity change, negative = inhibition"
1,Cc1ccc(CNC(=O)CCCCCNC(=O)N2CCn3c2nc2ccccc23)cc1,-20.1% (inactive)
2,O=C(NC1CCCCC1)c1ccc(S(=O)(=O)c2ccccc2)cc1,-29.3% (inactive)
3,CCOC(=O)C1CCN(C(=O)Cn2cc(C(=O)OC)c3ccccc32)CC1,-21.2% (inactive)
4,COc1ccc(NC(=O)CN2CCN(c3ccccn3)CC2)cc1Cl,5.95% (inactive)
5,C=C(C)COc1ccc(-c2ncncc2-c2ccc(OC)cc2)c(O)c1,4.58% (inactive)
6,COc1ccc(-c2csc3nc(C(C)C)oc(=O)c23)cc1OC,-30.7% (inactive)
7,Cn1cc(C(=O)NCCc2ccccc2)c(=O)c2cc(S(=O)(=O)N3CCOCC3)ccc21,3.07% (inactive)
8,CC(C)c1ccccc1NC(=O)c1cnccn1,-32.5% (inactive)
9,O=C(c1ccccc1)c1coc2ccc(O)c(Cl)c12,-19.4% (inactive)
10,Nc1nc(-c2ccc(C(=O)O)cc2)cs1,-22.5% (inactive)
11,O=C(O)CCC(=O)Nc1ccc(-c2nc3ccc(C(=O)c4ccccc4)cc3[nH]2)cc1,-28.6% (inactive)
12,CC(C)(C)C(=O)Oc1cccc(Nc2ncnc3ccccc23)c1,-14.3% (inactive)
13,Cc1ccc(S(=O)(=O)NCC(=O)OCC(=O)NCc2ccc(F)cc2)cc1,-17% (inactive)
14,Cc1nnc(SCC(=O)Nc2ncc3c(n2)CC(c2ccccc2)CC3=O)s1 (stereo unspecified),-14% (inactive)
15,Cc1ccc(S(=O)(=O)Nc2ccc(N(C)C)cc2)cc1,-8.19% (inactive)
16,COc1ccc(N2CC(NC(=O)N3CCc4ccccc43)CC2=O)cc1OC (stereo unspecified),-30% (inactive)
17,CN(C)CCOC(=O)NCC12CC3CC(CC(C3)C1)C2,-14.8% (inactive)
18,C[C@@H]1CN([C@@H](C)CO)C(=O)CCCn2nncc2CO[C@H]1CN(C)C(=O)C1CCCCC1,-4.24% (inactive)
19,CCCCCCN1C[C@@H](O)[C@H](n2cc(COC(=O)c3ccccc3)nn2)C[C@@H]1c1ccc(C)cc1,11.7% (inactive)
20,C[C@H]1COc2cc(NCCO)ccc2S(=O)(=O)N1,19.8% (inactive)
21,Cc1ccc(S(=O)(=O)N2C[C@@H]3CCCC[C@@H]3[C@@H](C)[C@H]2c2cn(Cc3ccccc3)c3ncccc23)cc1,14.3% (inactive)
22,CCOc1ccccc1NC(=O)CN1c2cccc3cccc(c23)S1(=O)=O,12.7% (inactive)

row,Compound,"activity change, negative = inhibition"
1,Nn1c(C2CCC2)nc2cc(Cl)ccc2c1=O,-25.2% (inactive)
2,CCC(C)C(CO)NCCCn1cnc2c(SC)ncnc21 (stereo unspecified),4.95% (inactive)
3,Cc1csc(NC(=O)c2cc3ccccc3o2)n1,12.3% (inactive)
4,Cc1nc(NC(=O)c2cc3ccccc3o2)sc1C,7.97% (inactive)
5,Cc1ccc(OCCNC(=O)C2CCCCC2)cc1,7.97% (inactive)
6,Cc1cc(C)c2c(CN3CCOCC3)cc(=O)oc2c1,2.2% (inactive)
7,COc1ccc(CNC(=O)CCn2ccc3cc(S(=O)(=O)N4CCCC4)ccc32)cc1,-22.9% (inactive)
8,COc1ccc(CN(C(=O)c2ccco2)c2ccccc2)cc1,13.5% (inactive)
9,COc1ccc(CN(C(=O)c2ccco2)c2ccc(C)cc2)cc1OC,-33.2% (inactive)
10,CN1C(=O)[C@H]2[C@@H](C3CC3)N3C(=O)CN(CCO)C(=O)[C@@]3(Cc3ccccc3)[C@H]2C1=O,-16.4% (inactive)
11,CCOc1ccc(-c2noc(CCCC(=O)NC3CCCC3)n2)cc1OC,1.29% (inactive)
12,CCCCCNC(=O)C(c1cc2ccccc2o1)n1c(=O)c(-c2ccccc2)nc2ccccc21 (stereo unspecified),-20.3% (inactive)
13,COc1ccc(CCNC(=O)COC(=O)CCC(=O)c2ccc(F)cc2)cc1OC,16.3% (inactive)
14,CCCCCCNC(=O)c1ccc(Br)o1,2.66% (inactive)
15,COc1cc(C(=O)NCC2(N(C)C)CCCCC2)ccc1OCc1ccccc1,5.49% (inactive)
16,Cn1c(NCCCO)nc2c1c(=O)n(Cc1ccccc1F)c(=O)n2C,5.2% (inactive)
17,CC(=O)c1cc(-c2ccc(F)cc2)n(CCC(=O)NC(C)(C)C)c1C,40.1% (inactive)
18,CCCCNC(=O)C[C@@H]1C[C@@]2(C(=O)OC)CC(C)(C)CC=C2N(Cc2ccco2)C1=O,2.48% (inactive)
19,COC(CNC(=O)CC1C(=O)N(Cc2ccccc2)C(C)c2nc3ccccc3n21)OC (stereo unspecified),16.8% (inactive)
20,Cc1ccc(S(=O)(=O)N2C[C@@H](C)[C@]3(C2)[C@H](O)[C@H](OC(=O)NCc2ccco2)C[C@H]2C(=O)N(c4ccccc4)C(=O)[C@H]23)cc1,-12.3% (inactive)
21,OC[C@@H]1CN(Cc2cccs2)C[C@H](n2cnc3c(Nc4ccccc4)ncnc32)O1,1.28% (inactive)
22,CCc1cc2c(=O)c(-c3nc4ccccc4n3C)coc2c(CN2CCCCC2)c1O,32.2% (inactive)

row,Compound,"activity change, negative = inhibition"
1,Cc1ccc(NC(=O)c2ccc3c(c2)CCN3S(C)(=O)=O)cc1,11.9% (inactive)
2,Cc1cc(C)cc(N(C(=O)CCC(=O)Nc2cc(C)on2)C(C(=O)NC2CCCC2)c2ccco2)c1 (stereo unspecified),-2.73% (inactive)
3,COc1ccc(CC(=O)NCC2CCCN(Cc3ccc(OC(F)(F)F)cc3)C2)cc1 (stereo unspecified),-23.7% (inactive)
4,CCOC(=O)C(Cc1ccc(NC(C)=O)cc1)N1C(=O)c2ccccc2C1=O (stereo unspecified),-8.71% (inactive)
5,O=C(OCC(=O)N1CCCC1)c1cc(Br)ccc1Cl,-18.6% (inactive)
6,Oc1ccc(-c2n[nH]c(C(F)(F)F)c2-c2ccccc2)c(O)c1,-7.08% (inactive)
7,COc1ccccc1-c1cc(C(=O)NC(C)C)no1,-1.51% (inactive)
8,CC1c2nc3ccccc3n2C(CC(=O)NC2CC2)C(=O)N1Cc1ccccc1 (stereo unspecified),4.72% (inactive)
9,Cn1c(=O)[nH]c(=O)c2c1nc(N1CCNCC1)n2Cc1ccccc1,15.6% (inactive)
10,Cc1ccc(Cn2c(N3CCN(C)CC3)nc3c2c(=O)[nH]c(=O)n3C)cc1,-22.3% (inactive)
11,Oc1ccc(-c2nccc(-c3ccc(Cl)cc3Cl)n2)cc1,-31.7% (inactive)
12,Cc1ccc(-c2nc3c(Cl)cc(C(F)(F)F)cn3c2Cc2cccc(F)c2)cc1,6.86% (inactive)
13,CC(=O)c1cccc(NC(=O)CCS(=O)(=O)c2ccc(Br)s2)c1,-17.1% (inactive)
14,O=C(Nc1ccc2c(c1)OCCO2)C(c1ccnc2ccccc12)N1CCN(c2ccc(F)cc2)CC1 (stereo unspecified),18.7% (inactive)
15,C=CC[C@H](CC(=O)N(CCO)Cc1ccccc1)C(=O)N[C@@H](COC(=O)[C@H](CC=C)CC(=O)OC(C)(C)C)Cc1c[nH]c2ccccc12,17% (inactive)
16,CSc1nc(N)nc2c1ncn2CC(=O)NCC1CCCO1 (stereo unspecified),5.49% (inactive)
17,O=C(NCc1ccc(F)cc1)C1CC(=O)N(C2CCCCC2)C1 (stereo unspecified),-24.7% (inactive)
18,O=C(Nc1ccccc1Cl)c1cccs1,-20.1% (inactive)
19,Cc1cc(C)c(NC(=O)CN(C)C(=O)CNC(=O)c2cccs2)c(C)c1,-17.8% (inactive)
20,COc1ccccc1CCNS(=O)(=O)c1cc2c3c(c1)C(C)C(=O)N3CCC2 (stereo unspecified),-29.6% (inactive)
21,COc1ccc(Nc2oc(-c3ccco3)nc2S(=O)(=O)c2ccc(F)cc2)cc1,-8.04% (inactive)
22,Cc1nn(CC(=O)N(C)C)c(=O)c2ccccc12,-8.69% (inactive)
